# Data published in PubChem BioAssay (NCI).
# The panel holds about 83,000 compounds, 20% with a hit somewhere; the sample as a whole holds those more often.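 How to read the values: 0–100, growth inhibition (40 = 60% inhibited); 0, no net growth; -100 to 0, cell death (-40 = 40% of starting cells died; -100 = all dead).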 Values without a mark were called inactive. Active and inactive are the calls of the source. Rule for the calls: active = growth percent below 10; inactive = the rest.
# Tests used:
# Assay in all cases: NCI-60 one-dose screen, 48 h (100 = growth as untreated, 0 = no growth, -100 = all killed)
# Conditions in all cases: 10 µM unless noted
# HCT-15 colon = system: HCT-15 colon
# HT29 colon = system: HT29 colon
# SNB-75 CNS = system: SNB-75 CNS
# SNB-19 CNS = system: SNB-19 CNS
# U251 CNS = system: U251 CNS
# PC-3 prostate = system: PC-3 prostate
# SK-MEL-5 melanoma = system: SK-MEL-5 melanoma
# UACC-62 melanoma = system: UACC-62 melanoma
# LOX IMVI melanoma = system: LOX IMVI melanoma
# SK-MEL-28 melanoma = system: SK-MEL-28 melanoma
Structure (SMILES),growth (HCT-15 colon),growth (HT29 colon),growth (SNB-75 CNS),growth (SNB-19 CNS) [%],growth (U251 CNS),growth (PC-3 prostate) [%],growth (SK-MEL-5 melanoma),growth (UACC-62 melanoma) [%],growth (LOX IMVI melanoma),growth (SK-MEL-28 melanoma)
Cc1cc(C)c2c(n1)sc1c(Nc3ccc(Cl)cc3Cl)ncnc12,46.2%,38.9%,39.7%,32.4,25%,50.9,25.5%,15.6,10.2%,61.4%
CC1=C(O)C(=O)C(c2c(C)cc(C)c(Br)c2C)=C(O)C1=O,35.5%,66.7%,59.6%,63.9,65.8%,84.5,57.4%,40.7,35.7%,73.5%
Cc1ccc(Nc2nc(NCCO)c3ccccc3n2)cc1C,15.6%,12.9%,39.6%,57,15.1%,35.7,-18.6% (active),35.7,8.62% (active),52.5%
Cc1ccc(NC(=O)c2nc(S(C)(=O)=O)oc2-c2ccc(F)cc2)cc1Nc1ccc2ncn(C)c(=O)c2c1,3.34% (active),15.8%,105%,126,69.7%,88.6,78.9%,85.8,-71.5% (active),82.1%
C1=C\CCCCN2CC[C@H]3[C@H](CCCC/C=C\CCCN4C[C@@H](CCCCC/1)C[C@@H]3C4)C2,25.3%,9.89% (active),44.3%,106,72.3%,76.7,71%,92,65.5%,-90.3% (active)
CCCCCCCCCCCCCCCCOc1ccc(S(=O)(=O)N(C)C)cc1[N+](=O)[O-],97.2%,96.4%,21.2%,78.9,50.6%,94.4,101%,86.7,120%,107%
CC1=NC(c2ccc(Cl)cc2)C2=C(N1)/C(=C/c1ccc(Cl)cc1)CCC2 (stereo not given),79.8%,54.4%,86.6%,102,66%,89.1,84.9%,83.3,36.8%,93.9%
O=c1cc(-c2ccc3c(c2)OCCO3)oc2cc(Cl)ccc12,74.5%,-16.8% (active),-38.5% (active),30.3,4.26% (active),43.3,76.3%,65.1,32.1%,21.4%
COc1ccc2cc(-c3nc(C)c(C(C)=O)c(-c4ccc(C)cc4)n3)ccc2c1,88.2%,82.4%,98.5%,92.8,94.5%,85.9,75.4%,71.7,101%,101%
N=c1n(Cc2ccccc2)c(N)cc(=O)n1Cc1ccccc1,45.8%,26.8%,36.6%,52.8,25.4%,37.5,2.83% (active),33.8,14.2%,60.8%
COc1ccc(/C=C2\N=C(c3cccnc3)N(c3ccccc3)NC2=O)cc1,95.1%,107%,80.6%,96.8,106%,74.2,98.7%,95.4,92.7%,129%
COc1cc(NC(C)CCCN)c2ncccc2c1Sc1ccc(Cl)cc1 (stereo not given),39.3%,-46.4% (active),48.7%,78.3,39.3%,47.1,67.3%,81.2,-62.4% (active),93.3%
C=CCn1c(SCC(=O)Nc2ccc(C(=O)/C=C/c3ccc(Cl)cc3)cc2)nnc1-c1ccc(Cl)cc1,77.2%,92.8%,73.8%,91.1,79.7%,69.9,90.6%,71.2,89.9%,104%
